Laboratory results as given in ChEMBL document CHEMBL4513216, “Probing the Open Global Health Chemical Diversity Library for Multistage-Active Starting Points for Next-Generation Antimalarials” (ACS Infect Dis, 2020).
Screen size: about 69,000 compounds; about 8,600 (12%) showed an effect of 50% or more. The sample as a whole holds a higher share of strong results than the screen did.

system: Plasmodium berghei; assay: Screen against P. berghei liver stage (PbLuc), transformed with Luciferase, at 10uM; format: functional, HepG2; details: tested at 10 uM

SMILES | INHIBITION
Cc1cc(NC(=O)NCCC(=O)N2CCCc3ccccc32)no1 | 16.1%
Cc1cc(=O)[nH]cc1C(=O)N1CCN(C)c2ccccc2C1 | 42.8%
CC(C)C(C(=O)N1CCN(c2nccs2)CC1)n1cncn1 (stereo unspecified) | 5.03%
O=C1CC2(CCN(C(=O)c3ccccn3)CC2)Oc2c(Br)cc(Br)cc21 | 34.2%
COc1ccc(Cl)cc1CCNC(=O)NCc1ccncc1 | -23.5%
Cc1nc(C2CCCN(C(=O)CCCn3cccn3)C2)sc1C (stereo unspecified) | -23.9%
Cc1nc2ccccc2n1CCNCc1cccc(O)c1 | -57.5%
CC1CCN(c2nc3c(cnn3-c3ccccc3)c(=O)[nH]2)CC1 | 89.6%
Cc1csc(N2CCN(Cc3nnsc3Cl)CC2C)n1 (stereo unspecified) | 45.2%
COc1ncccc1C(=O)Nc1cccc(C[S+](C)[O-])c1C (stereo unspecified) | -32.2%
O=C(c1ccccc1F)N1CCCC1Cn1c(=O)oc2ccccc21 (stereo unspecified) | -1.4%
Cc1occc1C(=O)N1CCC2(CCCN(Cc3cccs3)C2)C1 (stereo unspecified) | -60.9%
COc1cccc(OC)c1OCCN1C(=O)CCNC1=O | 25.8%
COc1cc(Cl)ccc1C(=O)NCc1nncn1C | 52.3%
Cc1noc(C)c1-c1nc(C2CCCN(CCC(N)=O)C2)ccc1CO (stereo unspecified) | -19%
c1cc(NCc2ccncc2)nc(C2CCCNC2)c1 (stereo unspecified) | 18.4%
Nc1cccnc1N1CCC(C(F)(F)F)CC1 | -22.5%
Cc1cccc2c1ccn2CCC(=O)O | 17.6%
Cc1nnc(NC(=O)NCc2ccc(N3CCC(C)CC3)nc2)s1 | 33.3%
Cc1noc(COCC(=O)Nc2ccc(Br)c(C)n2)n1 | 10.7%
CCCc1nc(NCc2c(C)nn(CCC)c2C)c2cnn(C)c2n1 | 66.6%
CC(C)NC(=O)NC[C@H]1OC[C@@H](NCc2ccccc2O)[C@@H]1O | 4.59%

SMILES | INHIBITION
Cc1cnccc1CN(C)Cc1c[nH]nc1-c1ccc(F)cc1F | 18.6%
Cc1ccccc1C1CCN(CCn2cc(-c3nccs3)nn2)C1 (stereo unspecified) | 4.15%
Cc1ccc(-n2cc3[nH]c(=O)n(C(C)C)n3c2=O)cc1 | 0.266%
Cn1cc2ncn(C3CCN(c4ccccc4F)CC3)c(=O)c2n1 | -6.03%
CN(C)C(=O)C1(c2cnccn2)CCCN1C(=O)Cc1ccsc1 (stereo unspecified) | 41%
CCn1cc(-c2cc(C(=O)N3CCOCC3)c3cc(Cl)ccc3n2)cn1 | 12.9%
CN1CC(=O)N(c2ccccc2)CC12CCN(C(=O)c1cccs1)C2 (stereo unspecified) | 17.1%
Cn1cc(N2CCC3(CCN(C(=O)[C@H]4CCCO4)C3)C2=O)cn1 (stereo partly specified) | 12.7%
CCNc1ncc(C(=O)NCCc2csc(CSC)n2)cn1 | 51.8%
O=C(c1cc(=O)[nH]c(=O)[nH]1)N1CCCC(CO)(CC2CC2)C1 (stereo unspecified) | 47.6%
Cc1noc(-c2ccnc(Oc3ccc(CN4CCCC4)cc3C)c2)n1 | 89%
CN(Cc1cn2c(n1)CN(C(=O)c1ccc[nH]1)CC2)Cc1ccco1 | 7.31%
CC(O)(CNC(=O)c1cccnc1-n1cccn1)c1ccco1 (stereo unspecified) | 7.39%
Cc1nc(C)c(C(=O)NCCNc2ncccc2C(F)(F)F)s1 | -36.3%
Cc1nnc(SCC(=O)NCc2ccc3c(c2)CCC(=O)N3)s1 | 72.3%
CCCN(Cc1nnnn1C1CC1)CC1COc2ccccc2O1 (stereo unspecified) | -16.6%
CCn1ccc(-c2cc(C(=O)O)n3nc(C(F)(F)F)c(Br)c3n2)n1 | 11.2%
CC(C)NC(=O)NCc1cc(-c2ccco2)n(CC(F)(F)F)n1 | 20.4%
CCn1cc(S(=O)(=O)NCC(c2ccccc2)N2CCOCC2)c(C)n1 (stereo unspecified) | 8.335%
CC(C)n1nc(Cn2cccc2)c2c1CN(Cc1ccoc1)C2 | 54.1%
Cc1c[nH]nc1C1CCCN1Cc1ncc[nH]1 (stereo unspecified) | -12.3%
Cc1ccnc(C2CN(Cc3cnn(-c4ccccc4C(=O)O)c3)C2)n1 | 14.5375%

SMILES | INHIBITION
Cc1nn(C)c(C)c1NC(=O)Nc1cccnc1N1CCCC1 | 54.3%
COc1ccc(CN2CCn3c(CO)nnc3C2)cc1CN1CCCC1 | 44.8%
COc1ccc(OCCN(C)c2cc(C)nc(N)n2)cc1 | 45.4%
CC(C)(C)c1n[nH]c(C2CN(C(=O)c3cc(C4CC4)[nH]n3)CCO2)n1 (stereo unspecified) | -21.2%
CSc1ccc(-c2nc(CN3C[C@@H](C)NC[C@@H]3C)c(C)o2)cc1 | 24%
O=C(c1cccc(NCCOc2ccc(F)cc2)c1)N1CCOCC1 | 10.6%
Cc1ccnc(C2(C)CCCN2S(=O)(=O)c2cccnc2)n1 (stereo unspecified) | 21.2%
CCNCCOc1ccc(-c2cc(N)nc3[nH]ccc23)cc1 | 59.5%
O=S(=O)(c1ccc2c(c1)OCCO2)N1CCC(OCc2ccccn2)C1 (stereo unspecified) | -35.2%
Cn1cc2ncn(CCC3CCN(Cc4ccccc4)C3)c(=O)c2n1 (stereo unspecified) | 42.1%
CN1CCN(C(=O)Cc2ccc(F)cc2)Cc2cccnc21 | -69.9%
CN1CCC(Cc2nc(-c3ccnn3C)n(Cc3ccccc3)n2)CC1 | 64.6%
CC(C)NC(=O)N1CC[C@@H](N(C)C)[C@@H]1Cc1ccccc1 | 0.804%
Cc1cccc(N2CC[C@@H]3CN(Cc4csc(C)n4)CCO[C@@H]3C2)n1 | 66.5%
N#Cc1ccc(C2CC(=O)Nc3c(C(=O)O)nsc32)cc1 (stereo unspecified) | -38.7%
CNC(=O)C1Cn2ccnc2C2(CCN(Cc3c(C)noc3C)CC2)O1 (stereo unspecified) | 3.11%
CC(=O)N1CCc2c(nc(N(C)C)nc2N(C)CCC2CCCCO2)C1 (stereo unspecified) | -10.4%
O=c1[nH]c(N2CCCCC2)nc2c1CCN(Cc1cccnc1)C2 | 8.72%
O=C(N[C@@H]1CN(Cc2c[nH]nc2-c2ccccc2)C[C@H]1O)c1cc[nH]n1 | -3.182%
CSCC(=O)N1CCN(CC(O)C(C)(C)C)CC1 (stereo unspecified) | 60.9%
Cc1cnn(CCNCc2csc(-c3ccc(C(N)=O)cc3)n2)c1 | 43.6%
CN1CCN(c2cc(CNC(=O)Cn3cccn3)ccn2)CC1 | 37.8%

SMILES | INHIBITION
O=C(O)c1ccccc1-n1cnc(CN2CCCc3ccccc32)c1 | 23%
Cc1ccc(N2CCCC(NCC(=O)NC(C3CC3)C3CC3)C2)nn1 (stereo unspecified) | -6.44%
Cc1noc(C)c1C(C)C(=O)N1CCCN(C)c2ccc(Cl)cc21 (stereo unspecified) | 33.1%
Cc1ccc(C(=O)N2CCC3(CC2)CC(c2ccccc2)C(=O)N3)cn1 (stereo unspecified) | 30.5%
COc1cc2nc(C)n(CC(=O)NCCN(C)C)c(=O)c2cc1OC | 2.55%
CC(C)c1nn(C)c(N(C)C)c1CNC1CCOc2c(F)cccc21 (stereo unspecified) | -12.5%
CS(=O)(=O)N1CCc2c(cccc2NC(=O)CC(F)(F)F)C1 | 0.79%
Cc1nn(C)c(C)c1NC(=O)c1cccc(CN2CC[C@H](O)C2)c1 | 56.6%
COc1cc(CNCC(O)c2ccc(F)c(F)c2)cc2c1OCO2 (stereo unspecified) | 24%
O=C(c1ccco1)N1CC[C@@H](N2CCOCC2)[C@@H]1Cc1ccncc1 | 24.1%
Cc1nc2c(c(NCC(=O)NC(C)C)n1)Cc1ccccc1OC2 | 5.87%
COCCn1ccnc1CN(Cc1ccccn1)Cc1sccc1C | 71%
Cc1csc(C(C)(C)NCCOc2ccc(CC#N)cc2)n1 | 58.1%
Fc1cccnc1N1CCOCC2(CCCN(c3nncs3)C2)C1 (stereo unspecified) | 12.6%
Cc1ccc(CNC(=O)c2nc3c(o2)CN(C(=O)c2cccnc2)C3)o1 | -21.1%
O=C(Nc1ncc[nH]1)c1cc(-c2cccnc2)n[nH]1 | 57%
Cc1ccc(-n2nnnc2SCN2CCCCC2=O)cc1C | 63.8%
O=C([C@H]1CCCO1)N1CCN(CCn2cccn2)c2ncccc2C1 | 30.3%
COCCC(=O)N1CCCC2(CCCN2Cc2ccccc2F)C1 (stereo unspecified) | 19.5%
CCN(CC1=CCN(C)CC1)C(=O)CCOC | 29.5%
CC(C)COCCNC1CCN(c2ccccn2)CC1 | 41.4%
COc1ccc(CCCC(=O)NCc2c(C)noc2C)cc1F | 29.3%

SMILES | INHIBITION
CC(C)CCOCCNC(=O)Nc1ccc(F)c(C(N)=O)c1 | -25.9%
CSc1ccc(CNC(c2ccc(F)cc2)c2nccn2C)cc1 (stereo unspecified) | -1.6%
Cc1cc(CN2CCN(C(C)C)C(CCO)C2)[nH]n1 (stereo unspecified) | 15.5%
O=C(O)[C@]12CCCN(C3CCOC3)C[C@H]1CN(c1nncs1)C2 (stereo partly specified) | 4.98%
COc1cccc(CC2CCCN2CCCC#N)c1 (stereo unspecified) | 34.1%
Cn1nnnc1SC1CCc2ccccc2NC1=O (stereo unspecified) | 56.3%
COC(=O)N1CCC(CNC(=O)C2CC2)CC1 | -10.8%
Cc1csc2c(N3CCC(NCCCc4cnn(C)c4)CC3)ncnc12 | 31.6%
Cc1cc(C)c(CNC(=O)CCC2CCCO2)c(=O)[nH]1 (stereo unspecified) | 11.45%
CC(C)(C)c1noc(CN2CCCCC2Cn2cncn2)n1 (stereo unspecified) | 39.15%
COCC1CN(Cc2ccncc2)Cc2nnn(CC3CC3)c21 (stereo unspecified) | 45.1%
C=C(C)CN1CCC(NC(=O)NCCc2ccccc2OC)CC1 | 94.1%
O=C(c1cnc(-c2cccnc2)nc1)N1CCSCC1 | 51.9%
CCCn1c(C)cc(C(=O)CN2C(=O)c3ccccc3CS2(=O)=O)c1C | 31.8%
CC(C)N1CCOC(c2cc(CCO)[nH]n2)C1 (stereo unspecified) | 29.21%
COCCN1CCC(C(=O)c2cc(F)ccc2F)CC1 | 5.03%
COCC(=O)Nc1ccccc1Sc1c(C)n[nH]c1C | 60%
CC(=O)N1C[C@H]2CCCN(c3ncc(C)cn3)[C@H]2C1 | 45.8%
